# TDP-43 tox inh – rescues yeast from TDP-43 toxicity; 0.45% of 45,000 active; AID 1347073; yeast TDP-43 toxicity rescue, BacTiter-Glo growth, 24 h; Potency, µM (highest dose often 46.1 µM), usual class: activators; active = well fitted activation curve with a large enough effect; note: 0% is about no effect; nearly all actives have a fitted effect of over 55% in size
#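 TDP-43-expressing yeast, pregrown in raffinose, seeded at OD600 0.02 in galactose medium with compound for 24 hr at 30 deg C. Growth read by BacTiter-Glo luminescence, so rescue of toxicity appears as activation.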
# The depositor's hits bear a star; i = inactive. Only a selection was taken, and hits are over-represented in it overall. Potency is the fitted concentration of half-maximal effect.
SMILES,TDP-43 tox inh
Cc1c(C(=O)O)oc2c1-c1nn(Cc3ccccc3Cl)cc1CC2,11µM*
CC(=O)c1ccc(NC(=O)C(C)NCc2ccccc2Cl)cc1 (configuration not stated),i
COc1ccc(N2CCN(C(=S)NC(=O)c3cccs3)CC2)c([N+](=O)[O-])c1,28µM*
CCOc1cccc(C(=O)NC(=S)Nc2cccc(C)c2)c1,20µM*
O=C(COC(=O)c1c2ccccc2cc2ccccc12)NCC(F)(F)F,22µM*
CCOc1ccc(S(=O)(=O)N2CCCC(C(=O)NCc3cccnc3)C2)cc1Cl (configuration not stated),i
CCOc1ccccc1NC(=O)CN(C)S(=O)(=O)c1ccc2nc(C)sc2c1,i
COc1ccc(/C=C(\C#N)C(=O)OCC(=O)Nc2c(C)cccc2C)cc1,i
C=CCOc1cccn2c(N(C)C(=O)c3ccc(OC)cc3)c(CC)nc12,i
COc1cc(OC)c(NC(=O)N2CCc3cc(S(=O)(=O)N4CCC(C)CC4)ccc32)cc1Cl,i
O=C1Nc2ccccc2N(O)N1c1ccc(S(=O)(=O)N2CCOCC2)cc1,i
CC(N)c1csc(NC(=O)Nc2cccc(C(F)(F)F)c2)n1 (configuration not stated),i
CN(C)c1cccc(CNC(=O)c2csc(COCCO)n2)c1,i
Cc1ccc2c(COC(=O)c3ccccc3Cl)cc(=O)oc2c1,i
Cc1ccc(SCCC(=O)N/N=C/c2ccccc2O)cc1,i
O=C(CCl)N=c1sccn1Cc1ccc(Cl)cc1Cl,20µM*
O=C(Nc1cccs1)Nc1cc(C(F)(F)F)ccc1Cl,i
O=C(CCCCCn1c(=O)c2sccc2n(CC(=O)Nc2cc(C(F)(F)F)ccc2Cl)c1=O)NCc1ccccc1Cl,i
CC(=O)Nc1ccc(S(=O)(=O)Nc2ccc(S(=O)(=O)Nc3nccs3)cc2)cc1,i
CC1CC(OC(=O)c2ccccc2C(=O)c2ccc(Cl)cc2)C(=O)O1 (configuration not stated),i
Clc1ccccc1-c1cnc2sc(NCc3ccc4c(c3)OCO4)nn12,5µM*
COc1nc(Nc2cccc([N+](=O)[O-])c2)nc(OC)n1,i
C=CCNC(=O)c1ccccc1NC(=O)C1COc2ccccc2O1 (configuration not stated),i
O=C(NC(=S)Nc1cccc2cc(O)ccc12)c1ccccc1Br,16µM*
Cc1nc2ccccc2nc1OCC(=O)NCC(F)(F)F,i
SMILES,TDP-43 tox inh
CCc1cccc(C)c1NC(=O)CCCSc1nc2ccccc2s1,i
CCCS(=O)(=O)NC(=O)C1(C)CCN(C(=O)c2cc(C)on2)C1 (configuration not stated),i
COc1ccc(CCNC(=O)c2ccc3c(c2)N(Cc2ccc(F)cc2)C(=O)c2ccccc2S3(=O)=O)cc1OC,i
Cc1nn(-c2ccccc2)c(N)c1Sc1ccc([N+](=O)[O-])cc1,14µM*
CC(C)Cc1nnc(NC(=O)c2cc3c(s2)CCC3)s1,i
CCOc1ccc(NCc2cccn2-c2nnc(N3CCC(C(=O)NCc4ccccc4Cl)CC3)s2)cc1,i
CN(Cc1ccccc1)c1ccc(C(=O)O)cc1[N+](=O)[O-],16µM*
CC(C)Oc1ccc(C(=O)N(Cc2ccc(N(C)C)cc2)Cc2ccco2)cc1,i
CC1(Oc2ccccc2-c2ccno2)CCN(Cc2csc3ccccc23)C1 (configuration not stated),i
O=C(CCl)Nc1cccc(-c2cnc3ccccc3n2)c1,13µM*
CCCCN(C)CCC(=O)Nc1ccc(C)cc1,i
CC(C)CCN1C(=O)c2ccccc2CC1(C)C(=O)NC1CCC(C)CC1 (configuration not stated),i
CCC(=O)Nc1ccc(Cl)c(NC(=O)c2c(OC)cccc2OC)c1,i
COc1ccc(C(=O)NC2CCN(C(=O)NCc3ccccc3)CC2)cc1,i
CCOn1c(=O)c(-c2cccc(Br)c2)[n+]([O-])c2ccccc21,i
CN(C)c1ccc(C(=O)Nc2ccc(-c3nc4ccccc4o3)cc2)cc1,i
O=C(C1CCCN(S(=O)(=O)c2cc(Cl)ccc2Cl)C1)N1CCCC1 (configuration not stated),14µM*
COc1ccc(-c2nc(CNS(=O)(=O)c3ccc(F)cc3)cs2)cc1,i
CCOC(=O)c1cnc2ccc(OC)cc2c1NCCc1ccccc1,i
O=C(c1ccc(Cl)c(S(=O)(=O)N2CCCC2)c1)N1CCN(c2ccccc2F)CC1,i
Cc1onc(-c2ccccc2)c1C(=O)NC(=S)NNC(=O)c1ccco1,i
Cc1cnc(CNC(=O)c2csc([C@@H]3C[C@H](O)[C@@H](CO)O3)n2)cn1,i
Oc1ccc(N2CCN(c3ccnc4cc(Cl)ccc34)CC2)cc1,i
O=C(NCC1CCN(C(=O)c2cccc([N+](=O)[O-])c2)CC1)c1cccc([N+](=O)[O-])c1,i
CC(=O)Nc1ccc(OCCOc2ccccc2C(C)=O)cc1,i
O=C(Nc1ccc(Br)cn1)c1cccc(-c2cc3ccccc3oc2=O)c1,i

# Compound activity deposited in PubChem BioAssay by National Center for Advancing Translational Sciences (NCATS).
